Source: PubChem (University of Kansas High Throughput Screening Laboratory)
mHTT-CaM PPI inh: mutant huntingtin-calmodulin interaction inhibitors – biochemical, AlphaScreen, primary screen. AlphaScreen His-mHTT/GST-CaM binding, luminescence. inhibition, % at 15 µM. hit rate 3.6% among 190,000;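 also: 0% = both proteins with DMSO and 100% = one protein alone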
Pf apPOL block: Pf-apPOL inhibitors, biochemical, fluorescence; Recombinant Pf-apPOL, molecular beacon fluorescence, 1.5 h; AID 1794808, 2022; hit rate 0.25% among 210,000; inhibition, % at 10 µM; Plasmodium falciparum apicoplast DNA polymerase (apPOL)
* marks the source's active call; other numbers are inactive results; / = not tested or not shown. The sample as a whole holds a higher share of hits than the screen did. Rule as the data show it: active = inhibition above about 50%; inactive = the rest.

SMILES	mHTT-CaM PPI inh	Pf apPOL block
Nc1ccc2cc3ccc(N)cc3nc2c1	55*	/
COC(=O)Nc1nc(CC(=O)NCc2ccccc2Cl)cs1	-1	-6
CCCOc1ccc(/C=C2\C(=O)ON=C2C)cc1OCC	85*	1
COc1ccc(NC(=O)c2cc3nc(-c4ccc(OC)c(OC)c4)cc(C(F)(F)F)n3n2)cn1	-3	-6
OC(CNCCc1ccccc1)Cn1c2ccc(Br)cc2c2cc(Br)ccc21 (configuration not stated)	100*	/
O=C(c1cccs1)n1nccc1C=Cc1c(Cl)cccc1Cl	/	-8
Cc1ccc2nc(NC(=O)CN3C(=O)c4ccccc4C3=O)sc2c1	4	1
COc1ccc(C(NC(C)=O)c2cc(Cl)c3cccnc3c2O)cc1 (configuration not stated)	100*	7
Clc1ccccc1N1CCN(C/C=C/c2ccccc2)CC1	62*	-2
O=C(CSc1nnc(-c2ccco2)c(-c2ccco2)n1)Nc1cnc2ccccc2c1	93*	-1
CCOc1cc2c(c([N+](=O)[O-])c1)NC(c1ccccc1F)C1CC=CC21 (configuration not stated)	95*	-2
Cc1cccc(NC(=O)COc2c(C)cc(Cl)cc2Cl)n1	-8	58*
Oc1ccccc1C=NNc1nc2c(Cl)cc(Cl)cc2s1	/	0
CC(C)N1C(=O)C(C)(C(=O)NCc2ccccc2)Oc2cccnc21 (configuration not stated)	-5	-3
COc1ccc2c(-c3cc4cc(Br)ccc4o3)cc(=O)oc2c1	0	-9
N#Cc1c(-c2ccccc2)cc(-c2ccc(F)cc2)nc1F	0	/
CC(C(=O)Nc1nc2c(s1)CCCC2)n1nc(-c2ccc(F)cc2)ccc1=O (configuration not stated)	88*	-1
Cc1nnc(C)c2c(C)n(C(C)c3ccccc3)c(C)c12 (configuration not stated)	74*	7
CCC(C)NS(=O)(=O)c1ccc2[nH]c3c(c2c1)CCCC3 (configuration not stated)	27	-2
Cc1cccc(-n2ncc3c(N4CCOCC4)ncnc32)c1	1	0
O=C(O)c1sc2cc([N+](=O)[O-])ccc2c1Cl	1	-26
COc1cccc(C2=CC(c3ccccc3C)n3nnnc3N2)c1 (configuration not stated)	-2	-1
COCc1ccc(-c2c(-c3ccccc3OC)sc3ccccc23)cc1	-38	-3
Cc1[nH]nc2nc(SCC(=O)NCC3CCCO3)n(-c3ccc(Br)cc3)c(=N)c12 (configuration not stated)	52*	-6
Cc1ccc(-c2ncc(C(=O)N3CCCC3)c(N3CCCCC3)n2)cc1	22	-6
SMILES	mHTT-CaM PPI inh	Pf apPOL block
O=C(c1ccccc1)N1CCC(CCNS(=O)(=O)c2ccc3c(c2)CCCC3)CC1	60*	4
CC(=O)N1CCc2cc(Br)cc(S(=O)(=O)CCC(=O)Nc3cccc(F)c3)c21	2	-2
CC(=O)N1CCc2[nH]c3ccc(C(=O)NCCc4nc5ccccc5n4C)cc3c2C1	14	-2
COCCNc1nc(SCC(=O)Nc2cccc(C(F)(F)F)c2)nc2ccccc12	67*	-2
COc1cc(NC(=O)CSc2nc3nc(C)c(Cc4ccccc4C)c(C)n3n2)cc(OC)c1	16	-8
S=c1[nH]nc(-c2ccncc2)n1N=Cc1cccnc1	/	-7
Nc1nc2n(n1)C(c1cccs1)CC(c1ccc(Cl)cc1Cl)N2 (configuration not stated)	78*	-13
CN(C)Cc1c(O)ccc2c1OC(=Cc1cccc(Cl)c1)C2=O	11	10
O=C(CSc1ccc(F)cc1)Nc1cc(-c2ccco2)nn1CCO	69*	-3
COc1cccc(C(=O)Nc2ccc3oc(-c4ccccc4F)nc3c2)c1	13	3
Cc1ccc(-c2ccc(CN3C(C)C(=O)N(Cc4cn(Cc5ccco5)nn4)CCS3(=O)=O)cc2)c(C)c1 (configuration not stated)	84*	0
CC1=NN(C(=O)C(F)(F)F)C(O)(c2cccc([N+](=O)[O-])c2)C1 (configuration not stated)	9	-5
COc1ccc(NC(=O)C[C@H]2C(=O)N(Cc3cccnc3)C[C@@H]2Cc2ccccc2)cc1	18	-5
CCOc1ccccc1NC(=O)N1CCCC1c1c(C)noc1C (configuration not stated)	-6	-8
COc1ccc2c(c1)NC1(CCN(C(=O)Cc3cccc(F)c3)CC1)c1cccn1-2	73*	2
Cc1ccc(N2CCC(C(=O)NCC(C)C)C2=O)c(C)c1 (configuration not stated)	-1	-5
CCOc1ccc(C=CC(=O)N2CCC(C)CC2)cc1OC	-2	-8
Cc1[nH][nH]c(=O)c1C(c1ccc(OCc2ccc(Br)cc2)cc1)c1c(C)[nH][nH]c1=O	52*	2
O=C(Cc1ccc(Br)cc1)Nc1ncc([N+](=O)[O-])s1	12	-3
Cc1c(C(=O)O)cccc1-c1ccc(/C=C/[N+](=O)[O-])o1	3	-12
Cc1cccc(-c2noc(C3CCCN3C(=O)c3ccncc3)n2)c1 (configuration not stated)	13	-2
COc1ccc(N2C(N)=C(C#N)C(c3ccc(Br)cc3)C3=C2CCCC3=O)cc1 (configuration not stated)	25	-5
C=CCSc1nc2nc3c(cc2c(=O)n1-c1ccccc1C)COC(C)(C)C3	2	4
O=C(c1ccc(F)c(F)c1)N1CCC(c2cnn(-c3ccccc3)c2)CC1	-4	-3
CC(C)(C)c1cc(C(c2ccccn2)N2CCCCC2)cc(C(C)(C)C)c1O (configuration not stated)	77*	-5
SMILES	mHTT-CaM PPI inh	Pf apPOL block
CCCC(=O)NC(c1ccccc1)c1ccccc1	-11	3
O=C(O)C1CSC(c2cccs2)N1 (configuration not stated)	-4	/
OCc1nc2ccccc2n1Cc1ccc(Br)cc1	7	-1
COCCNC(=O)CC1CCN(C(=O)c2cc(OC)c(OC)c(OC)c2)CC1	4	-5
Cc1ccc(N=c2oc3ccccc3cc2C(N)=O)cc1	-5	-4
Cc1nnc(NC(=O)c2ccc(S(=O)(=O)N3CCCC(C)C3)cc2)o1 (configuration not stated)	24	-4
O=[N+]([O-])c1ccccc1-c1cc(-c2cc(Cl)ccc2O)n[nH]1	100*	2
COc1ccc(OC(C)C(=O)NCCc2ccccc2)cc1 (configuration not stated)	-3	6
CCCn1ncc(N2CCC(C(=O)NCCCOC(C)C)CC2)cc1=O	0	-5
CCCCCCCCCn1cc[n+](CCCCCCCCC)c1C	100*	/
COc1ccc(-n2nc(C(=O)NCC(=O)Nc3ccc(F)cc3)c3ccccc3c2=O)c(OC)c1	88*	7
CCOc1ccc2c(c1)-c1c(sn(-c3ccc(C(C)C)cc3)c1=S)C(C)(C)N2	76*	/
COCc1noc(C2CCCCN2C(=O)CCc2cccc(OC)c2)n1 (configuration not stated)	2	1
Cc1nc(N=C(NC(=O)Nc2ccccc2)NC(=O)Nc2ccccc2)nc2ccccc12	5	-2
COc1ccc(C(CCN2CCN(c3ccccc3)CC2)c2c(O)cc(OC)cc2OC)cc1 (configuration not stated)	72*	-7
O=C(Nc1nccn(-c2ccc(F)c(Cl)c2)c1=O)c1ccc(F)cc1	-5	1
COc1ccccc1/C=C1\N=C(c2ccc(Cl)cc2)OC1=O	-4	-3
